The panel holds about 83,000 compounds, 20% with a hit somewhere; the sample as a whole holds those more often.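 Note: values are percent growth. 100 is the growth of untreated cells, values between 100 and 0 indicate rising inhibition; between -100 and 0 indicates cell death.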 The source made the active and inactive calls. How the source made its calls: active means growth percent below 10; inactive means the rest.

The record followed here is PubChem BioAssay (NCI).

The first test has as its system T-47D breast. The test can be described thus: NCI-60 one-dose screen, 48 h (100 = growth as untreated, 0 = no growth, -100 = all killed). Conditions: 10 µM unless noted.
For `N#Cc1nc(-c2ccccc2)oc1S(=O)(=O)N1CCOCC1`, the growth is 65.4% (inactive).
Same read-out and setting: the figure for `COC(C(=O)[C@@H](O)[C@@H](C)O)[C@@H]1Cc2cc3cc(O[C@H]4C[C@@H](O[C@H]5C[C@@H](O)[C@H](O)C(C)O5)[C@H](O)C(C)O4)c(C)c(O)c3c(O)c2C(=O)[C@H]1O[C@H]1C[C@@H](O[C@H]2C[C@@H](O[C@H]3C[C@@H](O)[C@H](OC)C(C)O3)[C@@H](O)C(C)O2)[C@H](O)C(C)O1` (some centres undefined) is -0.919% (active); for `CC1=C(C(=O)OC(C)C)C(c2ccc3c(c2)OCO3)NC(=S)N1` (centres undefined) it is 91.4% (inactive); for `O=C(/C=C/c1ccccc1)c1cccc(OCCCOc2cccc(C(=O)/C=C/c3ccccc3)c2)c1` it is 72.1% (inactive).

The test system of the next test is BT-549 breast. Described as above. The following applies: 10 µM unless noted.
As to `C=C1C(=O)O[C@H]2[C@H]1CC/C(COC(=O)NCc1cc[nH]c1)=C\CC[C@@]1(C)O[C@@H]21`, the growth is 55.6% (inactive).
On the same count and under the same terms, then `CSc1nc2sc3c(c2c(=O)n1-c1ccc([N+](=O)[O-])cc1)CCCCC3`, with 102% (inactive); and `O=C(Nn1c2c(sc1=NCc1ccccc1)C(=O)c1ccccc1C2=O)c1cc2ccc1CCc1ccc(cc1)CC2`, with 77.3% (inactive).
Still for that read-out and setting: the figure for `O=C(CN1C(=O)CCC1=O)Nc1ncc(Cc2ccc(F)cc2)s1` is 97.5% (inactive); for `Cc1ccc(NC(=S)NNC(=S)NNc2ccccc2)cc1C` it is 120% (inactive); for `CCN(CC)CCOc1ccc(C(=C(C)c2ccc(Cl)cc2)c2ccc(OCCN(CC)CC)cc2)cc1` it is -50.6% (active).
Same read-out and setting: the figure for `COC(=O)[C@]1(C)CCC[C@]2(C)[C@H]3C[C@H]4C(C(C)C)=C[C@]3(CC[C@H]21)[C@H]1[C@@H]4[C@@H](OCCC#N)CC[C@@H]1OCCC#N` is 19.8% (inactive).
As for `COc1ccc(-c2cc(-c3ccc(Cl)cc3)c(C#N)c(=O)n2CCCCC(=O)Nc2ccccc2N)cc1`, the growth is 46.1% (inactive).
On the same count and under the same terms, then `C=C1C(=O)O[C@H]2[C@H]1CC/C(COC(=O)NCc1ccc(Cn3c(=O)sn(CCI)c3=O)cc1)=C\CC[C@@]1(C)O[C@@H]21`, with 69.8% (inactive); and `CC(=O)OC[C@]12CCC(C)(C)C[C@H]1[C@@]1(O)[C@H](O)C[C@@H]3[C@@]4(C)CCCNC(C)(C)[C@@H]4CC[C@@]3(C)[C@]1(C)CC2`, with 111% (inactive).
Same read-out and setting: the figure for `Cc1cc(=O)[nH]c2c(C#N)cnn12` is 107% (inactive); for `O=C(OCc1ccc2c(Cl)cc(Cl)c(O)c2n1)n1cncn1` it is 50.4% (inactive).
As to `O=C1/C(=C/c2ccc(-c3ccc(Br)cc3)o2)SC(=S)N1CCc1ccc(O)cc1`, the growth was 77.8% (inactive).
Still for that read-out and setting: then `O=C1CC(N2C(=O)/C(=C/C(Cl)=C\c3ccc([N+](=O)[O-])cc3)SC2=S)C(=O)N1c1ccc(Cl)cc1` (centres undefined), with -1.71% (active); and `CCN(CC)c1nc(SCc2ccccc2Cl)ncc1C`, with 134% (inactive).
Same read-out and setting: then `N#Cc1c(-c2ccccc2)cc(-c2ccccc2)n(CCCCCC(=O)Nc2ccccc2N)c1=O`, with 49.5% (inactive); and `CCS/C(Nc1ccccc1)=C(\C#N)C(=O)N/N=C/c1ccc(Cl)cc1Cl`, with 45.4% (inactive).
Same read-out and setting: then `N#CC1=C(N)Oc2c(sc3c(Br)cccc23)C1c1ccc(F)cc1` (centres undefined), with 25.3% (inactive).
Take `O=C(Cn1c2c(c3ccccc31)CCCC2)Nc1ccc(-c2nc3ccccc3s2)cc1`: the growth is 115% (inactive).
Same read-out and setting: then `COc1cc(-c2csc(NC(=O)c3cc(-n4cnc(C)c4)cc(C(F)(F)F)c3)n2)cc(OC)c1OC`, with 47.4% (inactive); and `CCN(CC)CCCN1C(=O)c2c(c(C)c3c(oc4cc(O)ccc43)c2C)C1=O`, with 94.8% (inactive); and `COc1cc2oc(-c3cccc(NC(=O)c4cccc(Br)c4)c3)cc(=O)c2c(OC)c1OC`, with 50.2% (inactive).
For the compound `O=C(Cn1c(=O)sc2nc3ccccc3nc21)Nc1ncc(Cc2cccc(Cl)c2Cl)s1`, the growth is 100% (inactive).
The same measure, in the same setting: then `COc1ccc(OC)c(C(=O)/C=C/c2cc3c(c(OC)c2OC)OCO3)c1`, with 65.6% (inactive); and `COC(=O)CCC(=O)C(=O)OC`, with -12.2% [10 mM] (active); and `O=C1c2c(c3c4ccccc4[nH]c3c3ccc4ccccc4c23)C(=O)N1CCN1CCCCC1`, with 78.9% (inactive).
Regarding `CCO/C=N/C1=C(C#N)C(c2ccc(OC)cc2)c2sc3c(F)cccc3c2O1` (centres undefined), the growth is 49.8% (inactive).
The same measure, in the same setting: the figure for `COCCn1c(-c2csc(-c3cn(C)c4ccc(OC)cc34)n2)cc2cccnc21` is 43.6% (inactive); for `CN1C(=O)/C(=C/c2cn(-c3ccccc3)nc2-c2ccccc2)SC1=S` it is 106% (inactive); for `CC(C)NC1CCC(Nc2ccnc3cc(Cl)ccc23)CC1` (centres undefined) it is 88.8% (inactive).
Same read-out and setting: then `O=S(=O)(Nc1cc(Br)c(O)c2ccccc12)c1ccc(F)cc1`, with 100% (inactive); and `CCN(CC)CCOc1ccc(-c2c(-c3ccccc3)c(=O)oc3ccccc23)cc1`, with 69.3% (inactive); and `O=C(/C=C/c1cn(-c2ccccc2)nc1-c1ccc([N+](=O)[O-])cc1)c1ccc(Cl)cc1`, with 62.7% (inactive).
In the case of `Cc1cc2c(O)c(-c3cccc(Cl)c3)c3sc(=O)oc3c2cc1C`, the growth was 58.8% (inactive).
Same read-out and setting: then `Cc1cccc(Cl)c1NC(=O)c1ccc2nc(NC(=O)NCCN(C)C)sc2c1`, with 82.1% (inactive); and `O=C(c1ccccc1)C1C(=O)N2C(=S)N(c3ccccc3)C(=O)C2C1c1ccc(Cl)cc1` (centres undefined), with 88.6% (inactive).
Still for that read-out and setting: the figure for `N#Cc1nc(-c2ccccc2)oc1S(=O)(=O)N1CCOCC1` is 86.6% (inactive); for `COC(C(=O)[C@@H](O)[C@@H](C)O)[C@@H]1Cc2cc3cc(O[C@H]4C[C@@H](O[C@H]5C[C@@H](O)[C@H](O)C(C)O5)[C@H](O)C(C)O4)c(C)c(O)c3c(O)c2C(=O)[C@H]1O[C@H]1C[C@@H](O[C@H]2C[C@@H](O[C@H]3C[C@@H](O)[C@H](OC)C(C)O3)[C@@H](O)C(C)O2)[C@H](O)C(C)O1` (some centres undefined) it is -22.9% (active); for `CC1=C(C(=O)OC(C)C)C(c2ccc3c(c2)OCO3)NC(=S)N1` (centres undefined) it is 96% (inactive).
On to `O=C(/C=C/c1ccccc1)c1cccc(OCCCOc2cccc(C(=O)/C=C/c3ccccc3)c2)c1`, for which the growth is 92% (inactive).
